Several values for one entry are separate records, joined by “and”; a condition that tells them apart may be missing. Identical values can stand only once. Records with an inconclusive call do not appear. Activity calls are given as the source filed them. The call rests on the fitted dose curve; in most records, active means well fitted curve in the direction sought with a large enough effect; inconclusive means small, poorly fitted or top-dose-only effect, or another doubt; inactive means no such curve, though single readings can be large or run the other way.
experiment: qHTS Assay for Identifying Gametocytocidal Compounds (AID 743244);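 on max response: actives lower the fluorescent signal which means gametocytes are killed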; conditions: P. falciparum 3D7 stage III-V gametocytes, alamarBlue, 72 h; max response: active compounds read low
Summary of the method: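 P. falciparum 3D7 stage III–V gametocytes (20,000 cells/well) were exposed to compounds for 72 h at 37 °C, 5% CO2. AlamarBlue was then added for 24 h; decreased resorufin fluorescence (Ex 525/Em 598 nm) indicated loss of viability.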
On the % scale 0 is the no-effect control and ±100 the full control effect; potency means the concentration at half of the fitted maximal effect.

SMILES | max response | Potency
CN1C(=O)CN2CCc3ccccc3C2c2cc(Cl)ccc21 (centres undefined) | 0.102% (inactive) | –
O=C1CSC2(CCN(CCCN3c4ccccc4Sc4ccc(Cl)cc43)CC2)N1 | -3.9% (inactive) | –
O=C(Nc1ccc(Br)cc1)c1cc(Br)c(Br)s1 | 1.98% (inactive) | –
C[C@@H]1C[C@H]2[C@@H]3CCC4=CC(=O)C=C[C@]4(C)[C@@]3(F)[C@@H](O)C[C@]2(C)[C@@]1(O)C(=O)COP(=O)(O)O | 10.9% (inactive) | –
O=C(COc1ccc(Cl)cc1)OCCNC12CC3CC(CC(C3)C1)C2 | -2.86% (inactive) | –
O=C(O)C1CCCN1 (centres undefined) | 5.42% (inactive) | –
C=CC1=C(C)C2=CC3=NC(=C(CC(=O)[O-])C4=NC(=C(C)C4=C([O-])[O-])C=c4[n-]c(c(C)c4CC)=CC1=N2)C(CCC(=O)[O-])C3C.[Cu+2].[Na+].[Na+].[Na+] (centres undefined) | 14.4% (inactive) | –
C[C@]12CCC(=O)C=C1CC[C@@H]1[C@@H]2[C@@H](O)C[C@@]2(C)[C@H]1CC[C@]2(O)C(=O)COP(=O)(O)O | -12.2% (inactive) | –
CCC(=O)NCCC1CCc2ccc3c(c21)CCO3 (centres undefined) | 12.4% (inactive) | –
CC(=O)Oc1c(C)cc(OCC(O)CNC(C)C)c(C)c1C (centres undefined) | – | 15.8 µM (active)
CCCCC(C)(O)C/C=C/[C@H]1[C@H](O)CC(=O)[C@@H]1CCCCCCC(=O)OC (some centres undefined) | -1.16% (inactive) | –
CCCC(=O)O[C@]1(C(=O)COC(C)=O)CC[C@H]2[C@@H]3C[C@H](F)C4=CC(=O)C=C[C@]4(C)[C@@]3(F)[C@@H](O)C[C@@]21C | 9.8% (inactive) | –
CC1=C(/C=C/C(C)=C/C=C/C(C)=C/CO)C(C)(C)CCC1 | 11.8% (inactive) | –
CCC(=O)OCC(=O)[C@@]1(OC(=O)CC)[C@H](C)C[C@H]2[C@H]3[C@H]([C@@H](O)C[C@@]21C)[C@@]1(C)C=CC(=O)C=C1C[C@H]3Cl | -4.51% (inactive) | –
Cc1c(C)c2c(c(C)c1O)CC[C@@](C)(CCC[C@H](C)CCC[C@H](C)CCCC(C)C)O2 | 1.54% (inactive) and 7.72% (inactive) | –
C[C@@H]1[C@H](O)[C@@H](C)/C=C/C=C\C=C\C=C\C=C\C=C\C=C\[C@H](O[C@@H]2O[C@H](C)[C@@H](O)[C@H](N)[C@@H]2O)C[C@@H]2O[C@](O)(C[C@@H](O)C[C@@H](O)[C@H](O)CC[C@@H](O)C[C@@H](O)CC(=O)O[C@H]1C)C[C@H](O)[C@H]2C(=O)O (stereo in doubt) | 4.52% (inactive) | –
CC(=O)Oc1cc(C)c(OC(C)=O)c2ccccc12 | – | 6.31 µM (active)

SMILES | max response | Potency
CC[C@H]1OC(=O)[C@H](C)[C@@H](O[C@H]2C[C@@](C)(OC)[C@@H](O)[C@H](C)O2)[C@H](C)[C@@H](O[C@@H]2O[C@H](C)C[C@H](N(C)C)[C@H]2O)[C@](C)(O)C[C@@H](C)/C(=N\OCOCCOC)[C@H](C)[C@@H](O)[C@]1(C)O | -7.41% (inactive) and 9.46% (inactive) | –
Nc1c(Br)cc(Br)cc1CNC1CCC(O)CC1 (centres undefined) | 19% (inactive) | –
CNC(C)[C@@H]1CC[C@@H](N)[C@@H](O[C@H]2[C@H](O)[C@@H](O[C@H]3OC[C@](C)(O)[C@H](NC)[C@H]3O)[C@H](N)C[C@@H]2N)O1 (some centres undefined) | 5.9% (inactive) | –
CCCCCCCCCCCCCC[n+]1ccc(C)cc1 | – | 7.94 µM (active)
CC(NNC(=O)c1ccccc1)c1ccccc1 (centres undefined) | -2.82% (inactive) | –
COc1ccc(C[C@@H](C)NC[C@H](O)c2ccc(O)c(NC=O)c2)cc1 | 19.6% (inactive) | –
CO[C@H]1C=CO[C@@]2(C)Oc3c(C)c(O)c4c(O)c(c5c(nc6cc(C)ccn65)c4c3C2=O)NC(=O)/C(C)=C\C=C[C@H](C)[C@H](O)[C@@H](C)[C@@H](O)[C@@H](C)[C@H](OC(C)=O)[C@@H]1C | – | 12.6 µM (active)
Nc1c(N=Nc2ccc(-c3ccc(N=Nc4cc(S(=O)(=O)O)c5ccccc5c4N)cc3)cc2)cc(S(=O)(=O)O)c2ccccc12 | 13.5% (inactive) | –
COC(F)(F)C(Cl)Cl | 1.97% (inactive) | –
CC(C)NCC1CCc2cc(CO)c([N+](=O)[O-])cc2N1 (centres undefined) | -6.43% (inactive) | –
CCOc1ccc(N=Nc2ccc(N)cc2N)cc1 | 4.91% (inactive) | –
CCNC(=O)[C@@H]1CCCN1C(=O)[C@H](CCCN=C(N)N)NC(=O)[C@H](CC(C)C)NC(=O)[C@@H](Cc1c[nH]c2ccccc12)NC(=O)[C@H](Cc1ccc(O)cc1)NC(=O)[C@H](CO)NC(=O)[C@H](Cc1c[nH]c2ccccc12)NC(=O)[C@H](Cc1cnc[nH]1)NC(=O)[C@@H]1CCC(=O)N1 | – | 6.31 µM (active)
CCCCCCCCCCCCCCCC(=O)OCC(COC(=O)CCCCCCCCCCCCCCC)OC(=O)CCCCCCCCCCCCCCC | 4.37% (inactive) | –
Cc1cc(C(=O)NNCc2ccccc2)no1 | -1.55% (inactive) | –
CC(C)(C)C(=O)OCOC(=O)[C@@H]1N2C(=O)[C@@H](N=CN3CCCCCC3)[C@H]2SC1(C)C | 2.95% (inactive) | –
CCC[C@@H]1C[C@@H](C(=O)N[C@@H]([C@H]2O[C@H](SC)[C@H](OP(=O)(O)O)[C@@H](O)[C@H]2O)[C@H](C)Cl)N(C)C1 | 4.72% (inactive) and 1.78% (inactive) | –
CC1(C)O[C@@H]2C[C@H]3[C@@H]4CCC5=CC(=O)C=C[C@]5(C)[C@H]4[C@@H](O)C[C@]3(C)[C@]2(C(=O)CO)O1 | -15.3% (inactive) | –

— PubChem BioAssay (NCATS)
